Measured values published in PubChem BioAssay (Tox21).
Records with an inconclusive call do not appear. Values without a mark were called inactive. The source made the active and inactive calls. Calls follow the shape of the full dose curve.

Molecular target: Beta-2 adrenergic receptor (Homo sapiens) (UniProt P07550)
Assay: Adrenergic beta2 receptor (ADRB2) small molecule antagonists, cell-based qHTS assay (AID 1963592); also: nearly all actives have a fitted effect of over 50% in size
Settings: CHO-ADRB2 cells, isoproterenol-stimulated cAMP HTRF ratio, 0.5 h; series mostly up to 92.4 µM; activity change, negative = inhibition: at the top concentration
From the text: U.S. Tox21 Program National Center for Advancing Translational Sciences [NCATS] Division of Preclinical Innovation [DPI] U.S. Environmental Protection Agency [EPA] National Institutes of Environmental Health Sciences [NIEHS] National Toxicology Program [NTP] U.S. Food and Drug Administration [FDA] Tox21 Assay Overview: Beta adrenergic receptors (Beta-ARs) belong to the G-protein coupled receptor (GPCR) superfamily, includes three subtypes - beta1, beta2, and beta3. Beta1-AR is the predominant receptor subtype expressed in the heart, and beta2-AR is expressed in the kidney, lung, blood vessel and in the heart, and beta3 is found in the adipocytes. Beta1 and 2 ARs couple to Gs protein and elevate cyclic adenosine mono phosphate (cAMP), which activates protein kinase A and leads to the downstream signaling responsible for the physiological actions. Beta-AR agonists or antagonists are the most prescribed therapeutic agents for heart failure and asthma, and these were one of the first target receptors for the rational drug design. Tox21 10K compound library was screened using the cAMP-Gs dynamic assay (Cisbio Bioassays, Shelton, CT) to identify agonists/antagonists of the Gs-coupled human adrenergic, beta2 receptor (ADRB2) in the CHO-ADRB2 cell line (Codex BioSolutions, Inc. Gaithersburg, MD), which stably over-expresses ADRB2. The principle of cAMP-Gs dynamic assay is based on HTRF technology, which facilitates the fluorescence resonance energy transfer (FRET) between donor Europium cryptate and acceptor d2-labeled cAMP. The cAMP generated within cells competes with the red acceptor, d2-labled cAMP, for binding to the monoclonal anti-cAMP-cryptate (Europium donor). An increase in intracellular cAMP leads to the disruption of FRET signal, and the signal is inversely proportional to the cAMP concentration. Propranolol HCl (Sigma-Aldrich, St. Louis, MO) was used as a positive control in the screening.
Tox21 Assay Protocol Summary: CHO-ADRB2 cells were dispensed at 1,000/well in 4uL assay medium into white/solid 1536-well plates (Greiner Bio-One North America Inc., Monroe, NC) using a Multidrop Combi dispenser (ThermoFisher Scientific, Waltham, MA). The assay plates were incubated at 37C and 5% CO2 for an overnight (18-20hr). Then positive control and test compounds dissolved in DMSO were transferred to the assay plates at 23nL using a Pintool station (Wako, San Diego, CA). Following the compound and positive control transfer, 1uL agonist-stimulation mix containing 1nM Isoproterenol HCl, 100uM IBMX and 25uM Ro-20-1724 was added to each well of the assay plates using BioRAPTR Flying Reagent Dispenser (FRD, Beckman Coulter, Brea, CA). The assay plates were incubated at room temperature for 0.5hr. Then 2.5ul each d2-labled cAMP and anti-cAMP-cryptate solutions were added separately to each well of the assay plates using an FRD and the assay plates were incubated at room temperature for 1hr. The fluorescence signal was measured at two different wavelengths (665nm and 615nm) using an Envision plate reader (Perkin Elmer, Shelton, CT). Data were expressed as the ratio of 665 nm/615 nm.
% is scaled to controls: 0 for no effect and ±100 for the full control effect; potency is read from the fitted curve at half-maximal effect.

Beta-2 adrenergic receptor (Homo sapiens), sequence (P07550 whole entry, looked up): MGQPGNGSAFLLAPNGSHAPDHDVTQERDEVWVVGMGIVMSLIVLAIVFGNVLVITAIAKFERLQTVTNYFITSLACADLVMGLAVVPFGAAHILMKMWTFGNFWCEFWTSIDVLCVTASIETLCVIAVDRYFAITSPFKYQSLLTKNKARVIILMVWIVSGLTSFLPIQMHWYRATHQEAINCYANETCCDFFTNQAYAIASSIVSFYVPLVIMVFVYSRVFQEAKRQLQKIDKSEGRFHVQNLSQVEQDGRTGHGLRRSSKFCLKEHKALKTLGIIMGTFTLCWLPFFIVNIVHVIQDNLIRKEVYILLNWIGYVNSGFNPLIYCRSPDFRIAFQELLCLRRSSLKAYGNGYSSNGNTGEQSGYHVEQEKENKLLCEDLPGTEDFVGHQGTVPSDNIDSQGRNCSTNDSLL

Compound	activity change, negative = inhibition	Potency
CCC(C)(C)c1ccc(CC(C)CN2C[C@@H](C)O[C@@H](C)C2)cc1 (stereo not given in full)	6.62% [at 42.5 µM]	–
OCCOc1cccc(OCCO)c1	-0.789%	–
Cc1cc(O)c(Cl)c(C)c1Cl	-15.3%	–
COC(=O)C1=C(C)NC(C)=C(C(=O)OCCCN2CCC(c3ccccc3)(c3ccccc3)CC2)C1c1cccc([N+](=O)[O-])c1 (stereo not given)	-25% [at 42.5 µM]	–
COc1cc2nc(N(C)CCCNC(=O)C3CCCO3)nc(N)c2cc1OC (stereo not given)	-13.8% [at 42.5 µM]	–
CC(=O)OCC(=O)[C@@]1(O)[C@H](C)C[C@H]2[C@@H]3CCC4=CC(=O)C=C[C@]4(C)[C@@]3(F)[C@@H](O)C[C@@]21C	-11.6% [at 42.5 µM]	–
CNCCC(Oc1ccc(C(F)(F)F)cc1)c1ccccc1 (stereo not given)	–	inactive
CC[C@H]1OC(=O)[C@H](C)[C@@H](O[C@H]2C[C@@](C)(OC)[C@@H](O)[C@H](C)O2)[C@H](C)[C@@H](O[C@@H]2O[C@H](C)C[C@H](N(C)C)[C@H]2O)[C@](C)(O)C[C@@H](C)/C(=N\OCOCCOC)[C@H](C)[C@@H](O)[C@]1(C)O	-0.293% [at 42.5 µM]	–
c1cc2ccc3ccc4ccc5cccc6c(c1)c2c3c4c56	4.76% [at 3.27 µM]	–
CN(c1nccc(=O)[nH]1)C1CCN(c2nc3ccccc3n2Cc2ccc(F)cc2)CC1	-4.25% [at 42.5 µM]	–
CCOC(=O)[C@H](CCc1ccccc1)N[C@H]1CCc2ccccc2N(CC(=O)O)C1=O	–	23.7 µM (active)
SCCc1cnccn1	1.24%	–
O=c1[nH]c(=O)n([C@H]2C[C@H](O)[C@@H](CO)O2)cc1F	5.06% [at 42.5 µM]	–
CC(=O)c1ccc2c(c1)N(CCCN(C)C)c1ccccc1S2	-21.7% [at 42.5 µM]	–
CCN(CC)c1ccc(N=Nc2ccccc2)cc1	0.417%	–
O=C(Cl)c1cccc([N+](=O)[O-])c1	6.36%	–
CCCCCCCCCCCCOCCOS(=O)(=O)O	-11.6%	–
CC(=O)OCC(=O)[C@@]1(O)CC[C@H]2[C@@H]3CCC4=CC(=O)CC[C@]4(C)[C@H]3C(=O)C[C@@]21C	-6.05% [at 42.5 µM]	–
C[C@H](CCC(=O)O)[C@H]1CC[C@H]2[C@@H]3[C@H](O)C[C@@H]4C[C@H](O)CC[C@]4(C)[C@H]3CC[C@]12C	-16%	–
N[C@@H](Cc1ccc(O)cc1)C(=O)O	-0.134% [at 8.39 µM]	–

Compound	activity change, negative = inhibition	Potency
C1CN(SSN2CCOCC2)CCO1	–	inactive
O=c1[nH]c2ccc(S(=O)CCN3CCC(Cc4ccc(F)cc4)CC3)cc2o1 (stereo not given)	-7.76%	–
CN(C)CC[C@@H](c1ccc(Cl)cc1)c1ccccn1	3.1% [at 42.5 µM]	–
CC(C)(O)c1ccc(C(C)(C)O)cc1	1.68%	–
C[C@H]1O[C@@H](O[C@H]2CC[C@@]3(C)[C@H](CC[C@@H]4[C@@H]3C[C@@H](O)[C@]3(C)[C@@H](C5=CC(=O)OC5)CC[C@]43O)C2)C[C@H](O)[C@@H]1O[C@H]1C[C@H](O)[C@H](O[C@H]2C[C@H](O)[C@H](O[C@@H]3O[C@H](CO)[C@@H](O)[C@H](O)[C@H]3O)[C@@H](C)O2)[C@@H](C)O1	2.97% [at 42.5 µM]	–
CC(C)COC(=O)CCCCC(=O)OCC(C)C	0.377%	–
CCCCN1C(=O)c2ccccc2C1=O	-7.75%	–
COC(C)(C)OC	-9.54%	–
COc1ccc2c(c1)c1c3n2CCN(C)C3=NCC1	-0.493% [at 42.5 µM]	–
CC(C)CCCCCCN	1.16%	–
CCN(Cc1cccnc1)C(=O)c1cccc(Cl)c1[C@]1(C)C(=O)N(Cc2ccc(OC)cc2OC)c2ccc(Cl)cc21	-10.3%	–
N#Cc1ccc(C(c2ccc(C#N)cc2)n2cncn2)cc1	-16.1% [at 42.5 µM]	–
CCCCC=O	-17.9%	–
CCc1ncc(C)[nH]1	-1.71%	–
C=C[Si]1(C)O[Si](C)(C=C)O[Si](C)(C=C)O[Si](C)(C=C)O1 (stereo not given)	4.82%	–
COC(=O)C1=C(C)NC(C)=C(C(=O)OCC(C)=O)C1c1ccccc1[N+](=O)[O-] (stereo not given)	16.1% [at 42.5 µM]	–
Cc1cc(=O)c2c(O)c3c(O)cc(=O)c4c3c3c(cc(O)c1c23)C(C)(C)C=4O	0.889% [at 19 µM]	–
C[C@]12CCC(=O)C=C1C=C[C@@H]1[C@@H]2CC[C@@]2(C)[C@H]1CC[C@@]21CCC(=O)O1	-8.76% [at 42.5 µM]	–
CCCCCCCCCCCC(=O)[O][Sn]([CH2]CCC)([CH2]CCC)[O]C(=O)CCCCCCCCCCC	3.34% [at 42.5 µM]	–
Cc1ccc(O)c2ncccc12	12.4% [at 42.5 µM]	–
